In the library only some 2.3% were active in any assay of this set; here they are far more common.
BCLXL inh: inhibitors of human Bcl-xL. Q07817. GST-Bcl-xL / FITC-Bim BH3 peptide fluorescence polarization. inhibition, % at 10.9 µM. 0.7% of 320,000 active. AID 2129;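 active means inhibition above the mean of all tested compounds plus 3 SD, cutoff set per campaign, cut at about 30% in these data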;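 further: 0% = DMSO wells and 100% = unlabeled Bim-BH3 peptide competitor; inhibitors lower millipolarization by displacing the labeled peptide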
MCL1 BIM primary: disrupts human MCL1 binding to BIM-BH3 peptide. Q07820. GST-MCL1 / FITC-Bim-BH3 fluorescence polarization. inhibition, % at 10.9 µM. 0.68% of 320,000 active. AID 2057;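 active means inhibition above the mean inhibition of all tested compounds plus 3 SD, set per campaign, cut at about 40% in these data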;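 further: 0% = DMSO wells and 100% = unlabeled Bim-BH3 peptide control; higher means more loss of mP so more displacement of Bim peptide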
Target sequence (Q07820 whole entry, looked up): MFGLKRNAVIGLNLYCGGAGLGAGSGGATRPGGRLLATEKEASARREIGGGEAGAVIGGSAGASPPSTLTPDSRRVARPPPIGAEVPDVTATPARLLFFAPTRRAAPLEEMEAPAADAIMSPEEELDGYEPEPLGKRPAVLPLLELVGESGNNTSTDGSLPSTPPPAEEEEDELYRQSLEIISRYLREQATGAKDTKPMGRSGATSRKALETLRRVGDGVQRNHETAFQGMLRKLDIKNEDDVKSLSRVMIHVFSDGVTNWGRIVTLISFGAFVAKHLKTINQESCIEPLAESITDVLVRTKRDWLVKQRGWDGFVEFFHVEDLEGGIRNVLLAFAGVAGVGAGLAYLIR
Mcl1 Noxa PPI: Mcl-1/Noxa interaction inhibition; TR-FRET Mcl-1/Noxa peptide binding, 2 h; 1.5% of 220,000 active; Q07820; inhibition, % at 21.7 µM;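 active means compounds that cut the protein-peptide binding signal by more than 50% relative to plate controls in a single-dose test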;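 further: His-tagged Mcl-1 with rhodamine Noxa BH3 peptide and terbium anti-His antibody; 0% = Mcl-1 plus Noxa peptide wells and 100% = peptide-only wells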
Mcl1 Bid PPI: Mcl-1/Bid interaction inhibition; inhibition, % at 21.7 µM; Q07820; 0.97% of 220,000 active; TR-FRET Mcl-1/Bid-Dy647 peptide binding, 1536-well;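 active means compounds that cut the binding signal by more than half at the single screening dose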;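 further: His-tagged Mcl-1 with europium anti-His antibody binding Bid BH3 peptide; 0% = Mcl-1 plus peptide wells and 100% = peptide-only wells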
Mcl-1 Bim block: disrupts Bim peptide binding to human Mcl-1. inhibition, % at 10 µM. 0.1% of 190,000 active. Q07820. Bead-based flow cytometry, Bim peptide-Mcl-1 binding. AID 1009; in the data active means inhibition above about 40%;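 further: 0% = no compound tracer wells and 100% = peptide blocker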
GLD-1 RNA inh: GLD-1-TGE RNA interaction inhibition (C. elegans); Q17339; 0.44% of 320,000 active; purified GLD-1 + fluorescein TGE RNA, fluorescence polarization; inhibition, % at 5.96 µM; AID 2280;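 active means percent inhibition above a per-plate cutoff, the plate mean of test compounds plus 3 SD, cut at about 30% in these data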;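 further: 0% = DMSO wells with GLD-1 and probe and 100% = wells lacking GLD-1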
* marks the source's active call; other numbers are inactive results; x = no result given; + = active, no number.

SMILES	BCLXL inh	MCL1 BIM primary	Mcl1 Noxa PPI	Mcl1 Bid PPI	Mcl-1 Bim block	GLD-1 RNA inh
N#C/C(=C\c1ccccc1[N+](=O)[O-])C(=O)NC1CCCCC1	30.7*	30.6	-10.5	6.6	-1.0	26.5
COc1ccc(C2C=C(c3cccs3)Nc3nc(CCCO)nn32)cc1 (stereo unspecified)	175.8*	+	-12.5	-107.5	-2.0	143.9*
Nc1nc(-c2ccc(Cl)cc2)cn1N	-7.9	-9.5	-82.7	-110.7	-3.0	0.4
Cc1ccc(-c2nc(N/N=C/c3cccnc3)c3ccccc3n2)cc1	1.8	0.7	24.3	1.3	-1.0	-1.8
O=C(CSc1nnc(-c2ccco2)o1)c1ccc[nH]1	4.6	7.5	55.7*	-25.1	-23.0	7.6
O=c1[nH]c(O)c(/C=C2\C=Nc3ccccc32)[nH]1	x	x	-2.9	-30.0	x	x
Nc1[nH]c(=O)[nH]c(=O)c1N=Nc1ccccc1Cl	-1.8	2.5	x	x	x	-0.2
NS(=O)(=O)c1ccc(CCNC(=O)C(=O)c2c[nH]c3ccccc23)cc1	3.6	13.8	7.3	98.7*	-4.0	1.9
Cc1cccc(OCCCC(=O)Nc2ccc(S(N)(=O)=O)cc2)c1	0.0	1.4	6.0	1.0	-2.0	2.5
CCOC(=O)c1c(C)oc2c1c(C=NCc1ccccn1)c(O)c1ccccc12	x	x	1.3	-27.7	0.0	x
CCOCCCNC(=O)c1c[nH]c2ccc(S(=O)(=O)Nc3cccc(OC)c3)cc2c1=O	-5.3	-12.1	39.4	55.7*	0.0	-5.6
CCCCn1nc(C(=O)Nc2nc3c(s2)CCCC3)c2ccccc2c1=O	1.4	3.3	3.1	-23.5	-25.0	5.6
CC1CCN(C(=O)COC(=O)c2ccccc2NC(=O)c2ccco2)CC1	0.4	-1.6	10.1	-32.7	4.0	1.7
Cc1ccc(N(O)C(=O)NCCCCNC(=O)N(O)c2ccc(C)cc2)cc1	4.8	1.6	x	x	x	2.1
COc1cccc(/C=C2\SC(=S)N(CCCC(=O)NC3=NCCS3)C2=O)c1	2.7	3.7	x	x	x	0.4
O=C(CSc1nnc2c(n1)[nH]c1ccccc12)Nc1ccc2c(c1)OCO2	9.0	12.6	82.9*	44.9	-5.0	2.9
O=C(Nc1ccc(Cl)cc1)/C(=C/c1cccc(O)c1)c1nc2ccccc2s1	-1.7	-3.5	4.0	-0.8	-4.0	9.7
COc1ccc(C2=NC(=O)/C(=C\c3cc(OC)c(OC)c(OC)c3)O2)cc1	1.9	-3.3	32.0	54.2*	-7.0	0.1
CCOc1ccc2nc(C)cc(Nc3ccc(N4CCOCC4)cc3)c2c1	2.6	-4.3	61.8*	-4.7	-2.0	5.6
Clc1ccc(OCc2nn3c(C4CCCCC4)nnc3s2)cc1	4.6	5.9	9.0	11.1	-12.0	2.4
CC1CCCCN1CCNC(=O)c1cc2c(=O)n(C)c3ccccc3c2n1C (stereo unspecified)	33.8*	29.3	26.4	-8.5	-2.0	-49.6
O=C(COC(=O)Cn1cnc2ccccc21)Nc1cc2c(cc1Cl)C(=O)c1ccccc1C2=O	15.5	14.5	53.9*	-0.1	0.0	1.5
CC1CCC(C(C)C)C(OC(=O)C[n+]2cc(-c3ccc(Cl)cc3)n3c2CCC3)C1 (stereo unspecified)	6.8	8.4	36.1	92.1*	x	-7.7
CCCCN1C(=O)C2Cc3c([nH]c4ccccc34)CN2C1=S (stereo unspecified)	-10.2	-16.9	-2.2	-19.0	0.0	44.5*
COCCNC(=O)CCCn1c(=O)c2cc(OC)c(OC)cc2n(CC(=O)NCCC2=CCCCC2)c1=O	3.5	3.7	6.6	3.0	0.0	4.4
CC1=C/C(=C\C=C(C#N)C#N)N(C)c2ccccc21	35.4*	20.6	41.2	9.9	x	-182.2
CCN(CC)S(=O)(=O)c1ccc(C(=O)N(c2ccc(C)cc2)C2C=CS(=O)(=O)C2)cc1 (stereo unspecified)	-1.6	-2.8	-8.7	-25.5	-1.0	-5.4
CC(=O)Nc1ccc(NC(=O)c2cc(-c3cc(C)cc(C)c3O)n[nH]2)cc1	3.2	5.4	x	x	x	0.9
O=[N+]([O-])c1c(NCCCO)cc(Sc2nc3ccccc3s2)c2nonc12	44.0*	60.0*	50.2	-39.0	5.0	11.2

Bioassay records as filed in PubChem.
